Reference: PubChem BioAssay (NCI)
About 79,000 compounds went through this panel and 15% of them were active in at least one assay; those are over-represented in the sample as a whole. The source made the active and inactive calls. Rule as the data show it: active = growth inhibition above about 70%; inactive = the rest.

Tests used:
[1] = NCI Yeast Anticancer Drug Screen. Data for the rad50 strain (AID 155);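 also: 0% = growth of vehicle-only cultures of the same strain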; conditions: S. cerevisiae rad50 strain growth inhibition; at 50.0 µM; active compounds read high
In short: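 Cells are treated with compound, grown, and their growth is then scored against vehicle-only cultures of the same repair-deficient yeast strain.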

[2] = NCI Yeast Anticancer Drug Screen. Data for the mec2-1 strain (AID 157); conditions: S. cerevisiae mec2-1 strain, at 50.0 µM, active compounds read high
In short: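 mec2-1 yeast strain, carrying an alteration in DNA damage repair or cell cycle control, was exposed to compounds; growth inhibition was measured relative to vehicle-treated controls.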

[3] = NCI Yeast Anticancer Drug Screen. Data for the sgs1 mgt1 strain (AID 161);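 also: 0% = growth of cultures given vehicle only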; conditions: S. cerevisiae sgs1 mgt1 strain, at 50.0 µM, active compounds read high
In short: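 Percent growth inhibition was derived by comparing compound-exposed mutant yeast with vehicle-exposed cultures. The strain carries alterations in DNA damage repair.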

[4] = NCI Yeast Anticancer Drug Screen. Data for the cln2 rad14 strain (AID 165);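 also: 0% = growth equal to vehicle treated cultures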; conditions: S. cerevisiae cln2 rad14 strain, at 50.0 µM, active compounds read high
In short: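 Yeast carrying cln2 and rad14 alterations (cell cycle control and DNA damage repair) were exposed to compounds. Growth inhibition was measured against vehicle-treated controls.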

[5] = NCI Yeast Anticancer Drug Screen. Data for the bub3 strain (AID 167); conditions: S. cerevisiae bub3 mutant strain, at 50.0 µM, active compounds read high
In short: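 Part of a panel of yeast mutants defective in DNA damage repair or cell cycle regulation. Each strain is grown with compound, and inhibition is calculated relative to solvent-treated cultures.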

[6] = NCI Yeast Anticancer Drug Screen. Data for the mlh1 rad18 strain (AID 175); conditions: S. cerevisiae mlh1 rad18 strain growth inhibition; at 50.0 µM; active compounds read high
In short: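 Growth inhibition of the yeast strain was measured after compound exposure and expressed relative to vehicle-treated controls. The strain carries defined defects in DNA damage repair.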

Measured: growth inhibition

OC1(c2ccccc2)c2ccccc2NC2=NCCN21 (stereo unspecified)
inactive: [1] -14.7% | [2] -12.4% | [3] -10.7% | [4] -10.5% | [5] -45.9% | [6] -16.9%

O=C1Oc2cc3c(c4cccc1c24)O[C@H](c1ccccc1)[C@@H](c1ccccc1)[C@@H]3c1ccc(Cl)cc1
inactive: [1] -2.95% | [2] 11.2% | [3] -2.4% | [4] -5.15% | [5] 3.3% | [6] 9.3%

CC(C)(C)c1cc(Nc2c([N+](=O)[O-])cc([N+](=O)[O-])cc2[N+](=O)[O-])cc(C(C)(C)C)c1O
inactive: [1] -17.7% | [2] 10.4% | [3] 2.65% | [4] 20.4% | [5] -5.4% | [6] 0.45%

CCC(C)(O)c1cn(-c2cccc(S(=O)(=O)O)c2)nn1 (stereo unspecified)
inactive: [1] -9.3% | [2] -10.2% | [3] -8.05% | [4] 5.95% | [5] -8.65% | [6] -8.35%

COC(=O)C1(CC(=O)Cc2ccccc2)NC(=S)NC(=O)C1C#N (stereo unspecified)
inactive: [1] 8.45% | [2] -7.7% | [3] -12.2% | [4] -12.1% | [5] -29.1% | [6] 4.8%

CN(Cc1ccc(Cl)cc1)C(=O)NCCCCCCNC(=O)N(C)Cc1ccc(Cl)cc1
active: [1] 96.8% | [2] 96.6% | [3] 95.7% | [4] 96.2% | [5] 95.7% | [6] 96.8%

NC1=Nc2cc(C(F)(F)F)ccc2Sc2nc3ccccc3n21
inactive: [1] 4% | [2] -15.8% | [3] 20.1% | [4] 13.2% | [5] 22.4% | [6] 5.65%

O=C(O)C(CSC(c1ccccc1)(c1ccccc1)c1ccccc1)NSc1ccccc1[N+](=O)[O-] (stereo unspecified)
active: [1] 96.2% | [2] 97.2% | [3] 97.7% | [4] 96.5% | [5] 95.6% | [6] 97.8%

Cc1cc(N(CCC#N)CCC#N)ccc1N=Nc1cc(Cl)ccc1Cl
inactive: [1] 18.8% | [2] 16.8% | [3] -8.55% | [4] 13.2% | [5] 42% | [6] 16.6%

CC(C)(C)C(=O)[CH-]C(=O)C(F)(F)F.CC(C)(C)C(=O)[CH-]C(=O)C(F)(F)F.CC(C)(C)C(=O)[CH-]C(=O)C(F)(F)F.[Ru+3]
inactive: [1] 25.8% | [2] -4.65% | [3] 1.7% | [4] -1.35% | [5] 8.5% | [6] 24.4%

COc1ccc(C(C#N)C(=O)C(=O)Nc2ccc(Cl)cc2C)cc1OC (stereo unspecified)
inactive: [1] -19.9% | [2] 17.9% | [3] 24.6% | [4] -14.2% | [5] 2.65% | [6] 16.9%

CC(=O)C1CC2CCC1C2 (stereo unspecified)
inactive: [1] 10.4% | [2] 12.8% | [3] -8.7% | [4] -12.4% | [5] 1.25% | [6] 7.9%

COc1ccc(C(=O)/C=C/c2ccncc2)cc1OC
inactive: [1] 41.8% | [2] 38.4% | [3] 51.5% | [4] 5.55% | [5] 32.5% | [6] 36.9%

COc1ccccc1NC(=O)N1CCN(c2cccc(C)c2)CC1
inactive: [1] 4.5% | [2] -2.3% | [3] 12.6% | [4] -15.7% | [5] 37.4% | [6] -8.4%

C=C(NC(C)=O)C(=O)CCC(N)=O
inactive: [1] -0.75% | [2] -0.7% | [3] -7.5% | [4] 1.75% | [5] 4.75% | [6] -53.7%

C=CCOc1cc2c(cc1C(C)c1ccc(OC)cc1)OCO2 (stereo unspecified)
inactive: [1] 12.3% | [2] 0.75% | [3] 5.95% | [4] -10.3% | [5] 14.5% | [6] -0.6%

Clc1ccc(C=Nc2ccccc2)c(Cl)c1
inactive: [1] 23.9% | [2] 10.8% | [3] 20.9% | [4] 11.5% | [5] -2.75% | [6] 26.6%

NC1C(O)C(N)C(O)C(O)C1O (stereo unspecified)
inactive: [1] 3.3% | [2] 20.4% | [3] 5.6% | [4] 1.6% | [5] -13.4% | [6] 3.25%

Cc1ccc(N2CCN(C(=O)c3ccccc3)CC2)cc1
inactive: [1] -16.9% | [2] 1.55% | [3] -2.45% | [4] -13.6% | [5] 16.5% | [6] -9.35%

COC(=O)C1C(=O)N(C)c2cc(C)c(C)cc2C1(C)C (stereo unspecified)
inactive: [1] 7.55% | [2] -9.4% | [3] 1.6% | [4] 5.8% | [5] 24.9% | [6] -3.9%

CC(=O)OC1CC(=O)OC(C)(C)C2CC(=O)C3(C)C(CCC4(C)C(c5ccoc5)OC(=O)C5OC543)C12C (stereo unspecified)
inactive: [1] 20.5% | [2] -18.3% | [3] 11.1% | [4] 2.85% | [5] -6.55% | [6] 21.1%

CC1(C)CCC2(C(=O)OC3OC(CO)C(O)C(O)C3O)CCC3(CO)C(=CCC4C5(C)CC(O)C(O)C(C)(C(=O)OC6OC(CO)C(O)C(O)C6O)C5CCC43C)C2C1 (stereo unspecified)
inactive: [1] 2.3% | [2] 4.45% | [3] 17.6% | [4] 23.2% | [5] 19.3% | [6] -92.2%

CS(=O)(=O)CC(O)c1ccccc1 (stereo unspecified)
inactive: [1] 4.8% | [2] -3.2% | [3] 2.95% | [4] -12.7% | [5] 6.65% | [6] -21.4%

CC(C)(C)C1CCCC(=O)C1 (stereo unspecified)
inactive: [1] 8.3% | [2] -5.15% | [3] 3.5% | [4] 10.3% | [5] 6.85% | [6] 3.15%

CSc1c(C#N)c(N)nc2c(N=Nc3ccc(Cl)cc3)c(N)nn12
inactive: [1] 8.75% | [2] 3.65% | [3] -9.1% | [4] -4.65% | [5] -6.5% | [6] -58%

O=P(O)(O)CN1CCN(CP(=O)(O)O)CCN(CP(=O)(O)O)CCN(CP(=O)(O)O)CC1
inactive: [1] -39.9% | [2] -16.8% | [3] -8.75% | [4] 12.1% | [5] -0.05% | [6] -19.1%

CC(=O)OCC1OC(OCCCc2ccccc2)C(OC(C)=O)C(OC(C)=O)C1OC(C)=O (stereo unspecified)
inactive: [1] 21% | [2] 5.5% | [3] 6.45% | [4] -47.9% | [5] -65.9% | [6] 24.9%

COc1c(OCC(O)CN2CCCCC2)c2c(C)coc2c2ccoc12 (stereo unspecified)
inactive: [1] 34.5% | [2] 18.6% | [3] 16.1% | [4] 9.25% | [5] 4.15% | [6] 23.1%

CCc1cccc(CC)c1NC(=O)Nc1cc(Cl)ccc1C
inactive: [1] 1.8% | [2] 6.45% | [3] 5.4% | [4] -8.45% | [5] 30.1% | [6] 7.9%

O=CC1N=C1c1ccccc1 (stereo unspecified)
inactive: [1] 9.4% | [2] -0.05% | [3] 0.65% | [4] 18.3% | [5] 25.9% | [6] 16.1%

[N-]=[N+]=Nc1ccccc1-c1ccc([N+](=O)[O-])cc1
inactive: [1] -12.9% | [2] -11.5% | [3] 11.1% | [4] -32.2% | [5] 1.2% | [6] 29.6%

CCCSc1nnc(SCCC)c2[nH]cnc12
inactive: [1] 0.85% | [2] -5.45% | [3] 0.95% | [4] -22.3% | [5] 2.4% | [6] -8.7%

O=C(Nc1cc([N+](=O)[O-])ccc1Cl)c1ccc(F)cc1
inactive: [1] 13.2% | [2] 6.4% | [3] 14.6% | [4] 17.8% | [5] 28.9% | [6] 19.8%

O=[N+]([O-])c1ccc(N=Nc2c(O)c3ccccc3c3ccccc23)c([N+](=O)[O-])c1
inactive: [1] 46.6% | [2] 10.3% | [3] 27.9% | [4] 25.9% | [5] 6.1% | [6] 23.2%

N#CC(c1ccccc1)[N+](=O)[O-] (stereo unspecified)
inactive: [1] 11.2% | [2] -5.05% | [3] -2.45% | [4] 9.3% | [5] -2.95% | [6] 22.8%

O=c1[nH]c2cc([N+](=O)[O-])ccc2nc1/C=C(\O)c1ccccc1
inactive: [1] -21.2% | [2] -18.4% | [3] -14.3% | [4] -3.7% | [5] -1.8% | [6] 3.3%

CCOC(=O)c1cc2c(cn1)[nH]c1cccc(N)c12
inactive: [1] -10.3% | [2] -39.5% | [3] 7.05% | [4] 5.85% | [5] -3.5% | [6] -9.55%

COc1ccccc1-n1c(NN)nc2ccc(Br)cc2c1=O
inactive: [1] 55.6% | [2] 13.4% | [3] 27.4% | [4] 13.2% | [5] 27.2% | [6] -12.4%

O=[N+]([O-])c1ccc(N=CC2CCC=CO2)cc1 (stereo unspecified)
inactive: [1] -4.3% | [2] 17.8% | [3] -10.2% | [4] -27.9% | [5] -9.4% | [6] -14.9%

CCO/C=C\C(OCC)OCC
inactive: [1] 3.55% | [2] -8.95% | [3] 3.1% | [4] -15.2% | [5] 18.2% | [6] -0.6%

CC(=O)OC(OC(C)=O)c1cccc2ccccc12
inactive: [1] 3.05% | [2] -9.3% | [3] -5.8% | [4] -15.9% | [5] 16.9% | [6] -3.9%
